Experimental findings from PubChem BioAssay (NCATS) are described below.

The nature of test [1]: AP1 Signaling Pathway (AID 357; active = well fitted curve in either direction with a large enough effect, not every such curve was filed as active; note: % is set by controls: 0 for no effect and ±100 for the full control effect). To be noted: ME-180 AP-1-bla reporter, EGF-induced, beta-lactamase ratio, 5 h; at 17.2 µM (top of the series). In a few lines: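 ME-180 cells with beta-lactamase reporter under AP-1 response element, stimulated with EC50 EGF; compounds tested in titration series, 5 h at 37 °C. CCF4 substrate added 2.5 h at room temperature; 460/530 nm emission ratio gave %activity and AC50.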

Test [2] can be described thus: NFAT Signaling Pathway (AID 444; active = well fitted curve in either direction with a large enough effect, not every such curve was filed as active;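 note: carbachol stimulus at about its EC50 of 1 µM final; % is set by controls: 0 for no effect and ±100 for the full control effect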). The settings on record: Jurkat NFAT-bla M1, carbachol, beta-lactamase ratio, 5 h; at 17.2 µM (top of the series). In a few lines:
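Jurkat cells carrying an NFAT-driven β-lactamase reporter and co-transfected muscarinic M1 receptor were treated with compound plus carbachol (1 uM final, an EC50 level) for 5 h at 37 °C. CCF4 loading followed for 1 h at RT; 460/530 nm ratio gave %activity.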

Test [3] is described as follows: Stat Signaling Pathway (AID 446; active = well fitted curve in either direction with a large enough effect, not every such curve was filed as active;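 note: ME-180 cervical cancer cells given 40 pM IL-6 alongside compound; SIE-controlled beta-lactamase reporter measured as 460/530 nm FRET emission ratio; % is set by controls: 0 for no effect and ±100 for the full control effect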). To be noted: ME-180 (cervical carcinoma) SIE beta-lactamase reporter, IL-6 stimulated, 5 h; at 17.2 µM (top of the series). In a few lines:
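ME-180 SIE-bla cells; overnight plating; cpd + IL-6 40 pM, 5 h, 37 C; LiveBLAzer 2.5 h RT; 460/530 nm emission ratio. Normalized to 300 pM IL-6 and 125 nM JAK inhibitor controls.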

For test [4], the target named is Glucocorticoid receptor (Homo sapiens) (UniProt P04150). Put plainly: GR-GFP Redistribution (AID 450;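 active = compounds whose dose series gives a full or clear partial fitted curve of increased nuclear translocation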; note: potency is the fitted concentration of half-maximal effect). To be noted: U2OS GR-GFP nuclear translocation, laser cytometry, 2 h.
In test [5] the target is Bile acid receptor (Homo sapiens) (UniProt Q96RI1). Put plainly: qHTS assay for small molecule antagonists of farnesoid X receptor signaling (AID 588526; calls by dose curve; note: % is set by controls: 0 for no effect and ±100 for the full control effect). To be noted: HEK293T FXR-UAS-bla, beta-lactamase ratio, antagonist mode; series mostly up to 76.7 µM. In a few lines:
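Concentration-response titrations were fitted to the Hill equation for half-maximal inhibition and maximal response, with data normalised to 50 uM chenodeoxycholic acid and DMSO control wells. Cells: FXR-UAS-bla HEK293T, dialyzed FBS.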

The target of test [6] is Glucocorticoid receptor (Homo sapiens) (UniProt P04150). Description: qHTS assay for small molecule agonists of glucocorticoid receptor signaling (AID 588532; active = well fitted curve in the direction sought with a large enough effect in the signal ratio, with a control signal flat; the % refers to the signal ratio;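 note: 100% = dexamethasone at 0.1 µM and 0% = DMSO only wells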). The settings on record: HeLa MMTV-bla, beta-lactamase ratio, agonist, 18 h; stronger effect = higher value; percent of dexamethasone control, DMSO zero. In a few lines: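 MMTV-bla HeLa, beta-lactamase reporter; medium with 1% charcoal/dextran-stripped FBS; cpds up to 92 uM, 18 h, 37 C; CCF4 readout 460/530 nm; Hill fit → EC50, efficacy vs 0.1 uM dexamethasone = 100%.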
For orientation: Quantitative high-throughput screening tests each substance at several concentrations.

For test [7], the target named is Peroxisome proliferator-activated receptor gamma (Homo sapiens) (UniProt P37231). Description: qHTS assay for small molecule agonists of peroxisome proliferator-activated receptor gamma signaling (AID 588536; active = well fitted curve in the direction sought with a large enough effect in the signal ratio, with a control signal flat, not every such curve was filed as active; the % refers to the signal ratio;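 note: 0% = DMSO basal wells and 100% = rosiglitazone at 2 µM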). To be noted: HEK293 PPARg-UAS-bla, beta-lactamase ratio, 16 h, percent of rosiglitazone response, DMSO as zero; series mostly up to 76.7 µM. In a few lines: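 PPAR-gamma-UAS-bla HEK293 cells in medium with 1% charcoal/dextran-treated FBS were exposed to compounds for 16 h at 37 C. Beta-lactamase activity was read with CCF4 substrate (405 nm excitation, 460/530 nm emission).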

For test [8] the target is unchanged. Put plainly: qHTS assay for small molecule antagonists of peroxisome proliferator-activated receptor gamma signaling (AID 588537; active = well fitted inhibition curve with a large enough effect in the signal ratio, with a control signal flat, not every such curve was filed as active; the % refers to the signal ratio;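 note: reporter cells co-stimulated with 50 nM rosiglitazone agonist during compound treatment; % of control where 0% means no effect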). To be noted: HEK293 PPARg-UAS-bla, beta-lactamase ratio, antagonist mode; series mostly up to 76.8 µM. In a few lines:
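We seeded GeneBLAzer HEK293 reporter cells at 3000 per well, allowed 6-6.5 h attachment at 37 C, then co-treated with test compound titrations and 50 nM rosiglitazone overnight (16 h). Inhibition was quantified from 460/530 nm emission ratios.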

Test [9] addresses Thyroid hormone receptor beta (Homo sapiens) (UniProt P10828). Description: qHTS assay for small molecule agonists of thyroid hormone receptor beta signaling (AID 588545; calls by dose curve;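 note: 0% = DMSO only and 100% = 10 nM T3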). To be noted: TR-UAS-bla GripTite HEK 293, beta-lactamase ratio, agonist mode, 18 h, percent of T3 response, DMSO as zero; series mostly up to 76.7 µM. In a few lines:
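TR-UAS-bla-GripTite HEK 293 cells in medium with 2% charcoal/dextran FBS, 0.1 mM NEAA and 1 mM sodium pyruvate were treated with titrated compounds for 18 hrs at 37 C. Beta-lactamase reporter was read with CCF4 dye (ex 405, em 460/530 nm); EC50 from Hill fits.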

Test [10] is described as follows: qHTS assay for small molecule antagonists of retinoid X receptor alpha signaling (AID 588546; active = well fitted inhibition curve with a large enough effect in the signal ratio, with a control signal flat, not every such curve was filed as active; the % refers to the signal ratio). To be noted: HEK293T RXRa-UAS-bla, beta-lactamase ratio, antagonist mode; measured here: W530 green channel, cytotoxicity proxy. In a few lines:
(§1)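 Beta-lactamase reporter inhibition, read as CCF4 fluorescence ratio (ex 405, em 460/530 nm) after 2 h at RT. HEK293T UAS-bla cells, 2500/well, were stimulated with 9-cis-RA at 500 or 100 nM final alongside test compound for 18 h at 37 C.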

The target of test [11] is Retinoic acid receptor RXR-alpha (Homo sapiens) (UniProt P19793). The test is described as above. To be noted: HEK293T RXRa-UAS-bla, beta-lactamase ratio, antagonist mode. In a few lines:
as §1

The nature of test [12]: qHTS assay for small molecule activators of the p53 signaling pathway (AID 651743; active = well fitted activation curve with a large enough effect in the signal ratio, not every such curve was filed as active; the % refers to the signal ratio; note: % of control where 0% means no effect). The settings on record: HCT-116 p53RE-bla, beta-lactamase FRET ratio, 16 h; stronger effect = higher value. In a few lines:
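Cell-based beta-lactamase reporter (p53 response elements, HCT-116 background). After a 5-hour preincubation, cells received compound for 16 hours at 37 C; substrate development ran 2 hours at room temperature.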

Test [13] is described as follows: qHTS assay for small molecule activators of the nuclear factor-kappa B (NF-kB) signaling pathway (AID 651749; active = well fitted activation curve with a large enough effect in the signal ratio; the % refers to the signal ratio; note: % of control where 0% means no effect). The settings on record: NF-kB-bla ME-180 cells, beta-lactamase FRET ratio, 16 h; stronger effect = higher value. In a few lines: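 Screening used 2,000 ME-180 reporter cells per well exposed to pinned compound (23 nL) or DMSO; after 16 hr at 37C, beta-lactamase expression under NF-kB control was assessed through FRET.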

The nature of test [14]: qHTS assay for environmental chemicals that activate the Aryl hydrocarbon Receptor (AhR) signaling pathway (AID 651777). Note: % of control where 0% means no effect; nearly all actives have a fitted effect of over 15% in size. To be noted: 1A2-DRE human hepatoma cells, luciferase, 24 h; stronger effect = higher value. In a few lines: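 Following a 24 hr incubation with test chemicals at 37 C and 5% CO2, 1A2-DRE human hepatoma cells received One-Glo reagent; after 30 min at room temperature, luciferase output reflected CYP1A2 induction via AhR.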

Test [15] has as its target Peroxisome proliferator-activated receptor alpha (Homo sapiens) (UniProt Q07869). Put plainly: qHTS assay for small molecule agonists of the peroxisome proliferator-activated receptor alpha (PPARalpha) signaling pathway (AID 651778). Note: % of control where 0% means no effect. To be noted: PathHunter PPARalpha complementation, chemiluminescence, 6 h; stronger effect = higher value. In a few lines: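 Cells plated at 2,000/well and held overnight at 37 C, 5% CO2, then compound added by pin tool for 6 hr; after PathHunter detection reagent and 60 min at room temperature, chemiluminescence from enzyme complementation was read.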

Test [16] can be described thus: qHTS assay for small molecule agonists of the antioxidant response element (ARE) signaling pathway measured by Nrf2-dependant transcriptional activity (AID 720636; active = well fitted curve in the direction sought with a large enough effect in the repeat runs; an effect the other way counts as inactive or inconclusive; note: % of control where 0% means no effect). To be noted: ARE-luc HepG2, Nrf2 luciferase reporter, 16 h; series mostly up to 92.4 µM. In a few lines: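 ONE-Glo luminescence, read 30 min after reagent addition at room temperature, reflected ARE reporter activity in HepG2 cells that had been incubated with compound for 16 hr at 37 C in 1% dialyzed FBS.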

Test [17] can be described thus: qHTS assay for small molecule agonists of the antioxidant response element (ARE) signaling pathway measured by Nrf2-dependant transcriptional activity - cell viability counter screen (AID 720653; active = well fitted curve in the direction sought with a large enough effect in the repeat runs; an effect the other way counts as inactive or inconclusive; note: % is set by controls: 0 for no effect and ±100 for the full control effect). The settings on record: ARE-bla HepG2 viability, CellTiter-Glo ATP luminescence, 16 h; max response: stronger effect = lower value. In a few lines: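 ARE-bla HepG2 cells (2,000/well) rested 5 hrs at 37C/5% CO2, then exposed to compounds in DMSO for 16 hrs. Viability was read in the same wells as intracellular ATP by luminescence, 30 min at room temperature after reagent addition.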

Test [18] in a line: qHTS assay for cell viability of HEK293 cells (AID 743288). Note: % is set by controls: 0 for no effect and ±100 for the full control effect; nearly all actives have a fitted effect of over 50% in size. The settings on record: ATP luminescence (CellTiter-Glo), 18 h; max response: stronger effect = lower value. In a few lines: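 Luminescent ATP quantitation served as the viability read-out. Cells (parental HEK293, 2,000/well) received compounds after at least 5 h at 37 C and were exposed for 18 h before a 30 min room-temperature reagent step.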

The nature of test [19]: qHTS assay for cell viability of the p53RE-bla HCT-116 cell line (AID 743292). Note: % is set by controls: 0 for no effect and ±100 for the full control effect; nearly all actives have a fitted effect of over 55% in size. To be noted: p53RE-bla HCT-116 viability, ATP luminescence, 16 h; series mostly up to 95 µM. In a few lines: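 After plating at 4,000 cells per well and a 5 h rest at 37 C, HCT-116 cells carrying p53RE-bla received test chemicals in DMSO. Sixteen hours later at 37 C, CellTiter-Glo was added and luminescence recorded following 30 min at room temperature.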

Test [20] has as its system Zika virus NS2B-NS3 protease. Put plainly: Primary screen GU AMC qHTS for Zika virus inhibitors (AID 1347154).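 Note: 0% = no-inhibitor control and -100% = no-enzyme control; nearly all actives have a fitted effect of over 70% in size.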 To be noted: Zika NS2B-NS3 unlinked protease, AMC fluorogenic substrate; series mostly up to 54.1 µM. In a few lines:
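Unlinked Zika NS2B hydrophilic domain/NS3 protease domain noncovalent complex (25 nM final) in 10 mM Tris-HCl pH 8.0, 0.01% Tween 20, with AMC peptide substrate. Fluorescence (ex 340, em 450 nm) change over 15 min, room temperature; percent inhibition fitted to 4-parameter Hill equation.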

A short description of test [21]: Primary qHTS for small molecule stabilizers of the endoplasmic reticulum resident proteome: Secreted ER Calcium Modulated Protein (SERCaMP) assay (AID 1508630). Note: % is set by controls: 0 for no effect and ±100 for the full control effect. The settings on record: SH-SY5Y GLuc-SERCaMP (Gaussia luciferase released on ER calcium loss) secretion, thapsigargin, luminescence; series mostly up to 38.4 µM. In a few lines: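 GLuc-SERCaMP-expressing SH-SY5Y cells, pretreated 16 h with compound, are challenged with thapsigargin to empty ER calcium stores; after 4 h, coelenterazine is added directly to the medium and luminescence is imaged.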

Several values for one entry are separate records, joined by “and”; a condition that tells them apart may be missing. Equal values may be shown once. Records with an inconclusive call do not appear. Activity calls are given as the source filed them. Unless noted, calls come from the whole dose curve; as a rule, active = well fitted curve in the direction sought with a large enough effect; inconclusive = small, poorly fitted or top-dose-only effect, or another doubt; inactive = no such curve, though single readings can be large; an effect the other way counts as inactive or inconclusive.

Sequence of Glucocorticoid receptor (Homo sapiens) (P04150 whole entry, looked up): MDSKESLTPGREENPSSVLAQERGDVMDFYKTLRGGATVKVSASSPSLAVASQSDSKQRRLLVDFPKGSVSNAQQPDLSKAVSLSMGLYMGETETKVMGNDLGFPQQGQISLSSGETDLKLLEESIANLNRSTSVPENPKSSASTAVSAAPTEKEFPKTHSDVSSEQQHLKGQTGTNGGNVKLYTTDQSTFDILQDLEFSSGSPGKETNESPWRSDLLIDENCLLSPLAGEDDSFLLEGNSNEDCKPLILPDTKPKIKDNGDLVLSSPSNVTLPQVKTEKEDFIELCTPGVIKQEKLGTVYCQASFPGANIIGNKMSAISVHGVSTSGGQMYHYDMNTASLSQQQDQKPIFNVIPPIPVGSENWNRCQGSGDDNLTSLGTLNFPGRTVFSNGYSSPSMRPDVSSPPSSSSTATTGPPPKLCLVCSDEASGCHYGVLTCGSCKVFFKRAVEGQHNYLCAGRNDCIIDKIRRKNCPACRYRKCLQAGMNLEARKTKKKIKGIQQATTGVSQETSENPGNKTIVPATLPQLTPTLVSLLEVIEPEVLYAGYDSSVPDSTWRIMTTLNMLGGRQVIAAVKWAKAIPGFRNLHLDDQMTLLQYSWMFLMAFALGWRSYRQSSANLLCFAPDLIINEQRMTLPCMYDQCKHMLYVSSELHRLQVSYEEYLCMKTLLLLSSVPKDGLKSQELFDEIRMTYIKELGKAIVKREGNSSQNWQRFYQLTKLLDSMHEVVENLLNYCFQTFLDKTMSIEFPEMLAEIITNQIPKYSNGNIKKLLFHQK
Sequence of Peroxisome proliferator-activated receptor gamma (Homo sapiens) (P37231 whole entry, looked up): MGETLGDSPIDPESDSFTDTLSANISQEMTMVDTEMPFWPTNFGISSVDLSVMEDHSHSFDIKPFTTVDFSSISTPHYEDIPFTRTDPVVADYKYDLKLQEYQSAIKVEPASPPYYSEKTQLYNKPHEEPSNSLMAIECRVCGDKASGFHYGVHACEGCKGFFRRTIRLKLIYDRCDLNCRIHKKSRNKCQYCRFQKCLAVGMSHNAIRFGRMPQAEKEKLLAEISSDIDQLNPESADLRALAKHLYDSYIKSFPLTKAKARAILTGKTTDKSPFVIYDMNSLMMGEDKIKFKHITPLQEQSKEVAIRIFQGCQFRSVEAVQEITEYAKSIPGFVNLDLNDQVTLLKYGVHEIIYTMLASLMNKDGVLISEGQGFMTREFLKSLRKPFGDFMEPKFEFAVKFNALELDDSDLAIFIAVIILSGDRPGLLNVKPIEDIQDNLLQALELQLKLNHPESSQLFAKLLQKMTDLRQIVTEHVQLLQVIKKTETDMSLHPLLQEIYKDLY
Sequence of Thyroid hormone receptor beta (Homo sapiens) (P10828 whole entry, looked up): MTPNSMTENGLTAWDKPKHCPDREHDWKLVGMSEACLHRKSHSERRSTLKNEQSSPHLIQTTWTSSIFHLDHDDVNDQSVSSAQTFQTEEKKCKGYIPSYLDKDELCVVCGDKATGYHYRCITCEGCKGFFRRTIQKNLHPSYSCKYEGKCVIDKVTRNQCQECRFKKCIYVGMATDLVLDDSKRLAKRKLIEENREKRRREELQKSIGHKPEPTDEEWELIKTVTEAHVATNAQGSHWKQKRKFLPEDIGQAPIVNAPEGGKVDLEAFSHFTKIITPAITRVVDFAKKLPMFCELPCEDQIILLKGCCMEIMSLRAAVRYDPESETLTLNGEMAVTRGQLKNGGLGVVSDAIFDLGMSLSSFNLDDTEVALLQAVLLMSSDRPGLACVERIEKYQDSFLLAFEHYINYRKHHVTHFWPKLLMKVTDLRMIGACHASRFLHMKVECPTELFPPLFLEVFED
Sequence of Peroxisome proliferator-activated receptor alpha (Homo sapiens) (Q07869 whole entry, looked up): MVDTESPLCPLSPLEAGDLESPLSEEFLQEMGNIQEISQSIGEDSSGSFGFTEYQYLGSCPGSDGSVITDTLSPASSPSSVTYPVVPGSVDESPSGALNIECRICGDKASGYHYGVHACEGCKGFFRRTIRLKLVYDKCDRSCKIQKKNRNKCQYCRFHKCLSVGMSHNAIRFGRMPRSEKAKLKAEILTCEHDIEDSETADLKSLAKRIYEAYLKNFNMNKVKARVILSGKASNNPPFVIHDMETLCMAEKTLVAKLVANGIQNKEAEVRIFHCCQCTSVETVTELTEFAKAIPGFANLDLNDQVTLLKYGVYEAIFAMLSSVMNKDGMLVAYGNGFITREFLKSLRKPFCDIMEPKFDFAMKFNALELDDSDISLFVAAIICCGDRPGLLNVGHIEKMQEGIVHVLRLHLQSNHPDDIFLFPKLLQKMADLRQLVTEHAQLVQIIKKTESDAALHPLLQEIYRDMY
Sequence of Bile acid receptor (Homo sapiens) (Q96RI1 whole entry, looked up): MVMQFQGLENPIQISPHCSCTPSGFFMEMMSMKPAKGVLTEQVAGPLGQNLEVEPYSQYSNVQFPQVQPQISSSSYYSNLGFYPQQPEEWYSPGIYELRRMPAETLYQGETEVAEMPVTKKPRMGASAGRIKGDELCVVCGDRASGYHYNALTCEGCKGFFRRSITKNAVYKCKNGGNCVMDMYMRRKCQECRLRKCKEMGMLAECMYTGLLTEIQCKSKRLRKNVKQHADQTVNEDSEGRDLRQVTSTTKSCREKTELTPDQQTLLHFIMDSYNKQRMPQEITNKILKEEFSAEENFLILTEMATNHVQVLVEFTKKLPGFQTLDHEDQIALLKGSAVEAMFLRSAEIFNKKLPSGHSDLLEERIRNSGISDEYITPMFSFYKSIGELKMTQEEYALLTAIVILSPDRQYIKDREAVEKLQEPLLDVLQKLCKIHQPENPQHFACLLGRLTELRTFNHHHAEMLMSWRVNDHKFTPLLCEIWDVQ
Sequence of Retinoic acid receptor RXR-alpha (Homo sapiens) (P19793 whole entry, looked up): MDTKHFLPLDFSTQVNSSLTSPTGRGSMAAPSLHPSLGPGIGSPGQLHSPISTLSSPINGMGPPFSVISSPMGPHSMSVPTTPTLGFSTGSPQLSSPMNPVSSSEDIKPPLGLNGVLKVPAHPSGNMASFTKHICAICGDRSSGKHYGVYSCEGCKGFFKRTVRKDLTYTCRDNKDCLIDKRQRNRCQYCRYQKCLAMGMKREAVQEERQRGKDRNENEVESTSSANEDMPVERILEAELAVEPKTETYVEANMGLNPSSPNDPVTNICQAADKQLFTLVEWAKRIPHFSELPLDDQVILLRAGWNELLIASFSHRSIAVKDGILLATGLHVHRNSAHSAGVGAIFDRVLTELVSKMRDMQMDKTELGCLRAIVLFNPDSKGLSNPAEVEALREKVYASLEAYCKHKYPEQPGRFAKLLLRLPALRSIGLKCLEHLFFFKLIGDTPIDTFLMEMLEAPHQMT

`CC(=O)[C@H]1[C@H](C#N)C[C@H]2[C@@H]3CC=C4C[C@@H](O)CC[C@]4(C)[C@H]3CC[C@@]21C`: the activity change, negative = inhibition was 5.31% (inactive) in test [1] and 9.39% (inactive) in test [2]. Further, in [3], the activity, negative = inhibition is 2.76% (inactive). Moreover, in test [4], the Potency is > 20.6 µM (inactive). Further, the outcome in test [5], in test [7], in [8], in test [9] and in [16] was inactive. Further, the activation in [6] is -8.47% (inactive) and 3.7% (inactive); in test [12], 0.753% (inactive) and -1.56% (inactive); in test [13] it was -1.18% (inactive) and -2.42% (inactive); in test [14], -1.23% (inactive) and 0.356% (inactive). Besides, the max response in test [10] was 9.02%; in [11], -3.98% (inactive); in [15] it was -0.257% (inactive) and 0.0087% (inactive); in [17], -9.55% (inactive) and -3.25% (inactive); in test [18], -20.6% (inactive) and -13.5% (inactive). For the same compound, the Potency entry in test [19], in test [20] and in test [21] was “inactive” in each case.
